# Data published in publication PMC11006913.
# Residue numbers refer to the chain shown, from its start.
# Key:
# Assay in all cases: PBM; 200 nM protein, PBS
# Details in all cases: dsDNA, one strand shown
# PAX4 [1] = target: T1, PAX4 (Homo sapiens, UniProt O43316 9-242, R200K)
# T1 sequence: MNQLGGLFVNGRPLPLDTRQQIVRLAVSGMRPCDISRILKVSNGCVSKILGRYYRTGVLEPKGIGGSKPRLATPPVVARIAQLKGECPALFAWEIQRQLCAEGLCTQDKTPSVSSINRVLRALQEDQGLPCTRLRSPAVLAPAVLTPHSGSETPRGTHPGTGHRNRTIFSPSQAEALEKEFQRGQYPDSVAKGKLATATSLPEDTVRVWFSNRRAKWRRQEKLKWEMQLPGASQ
# PAX4 [2] = target: T2, PAX4 (Homo sapiens, UniProt O43316 9-242)
# T2 sequence: T1 sequence with K192R
# HOXB6 [3] = target: HOXB6 (Homo sapiens, UniProt P17509 132-218, K202E)
# ALX3 [4] = target: ALX3 (Homo sapiens, UniProt O95076 139-225, N203Q)
# PAX4 [5] = target: T3, PAX4 (Homo sapiens, UniProt O43316 9-242, R200Q)
# T3 sequence: T1 sequence with K192Q
# PAX4 [6] = target: T4, PAX4 (Homo sapiens, UniProt O43316 9-242, F177V)
# T4 sequence: T1 sequence with F169V, K192R
# PAX4 [7] = target: T5, PAX4 (Homo sapiens, UniProt O43316 9-242, F177Y)
# T5 sequence: T1 sequence with F169Y, K192R
# PAX4 [8] = target: T6, PAX4 (Homo sapiens, UniProt O43316 9-242, R227W)
# T6 sequence: T1 sequence with K192R, R219W
# ALX3 [9] = target: ALX3 (Homo sapiens, UniProt O95076 139-225, N203S)
# ALX4 [10] = target: ALX4 (Homo sapiens, UniProt Q9H161 200-286)
# ALX4 [11] = target: ALX4 (Homo sapiens, UniProt Q9H161 200-286, Q225E)
# HOXD13 [12] = target: HOXD13 (Homo sapiens, UniProt P35453 263-343)
# PROP1 [13] = target: PROP1 (Homo sapiens, UniProt O75360 56-141)
# PROP1 [14] = target: PROP1 (Homo sapiens, UniProt O75360 56-141, R99H)
# HOXD13 [15] = target: HOXD13 (Homo sapiens, UniProt P35453 263-343, T313A)
# PROP1 [16] = target: PROP1 (Homo sapiens, UniProt O75360 56-141, F88S)
# PRRX1 = PRRX1 (Homo sapiens, UniProt P54821 80-166, F113S)
# SHOX = SHOX (Homo sapiens, UniProt O15266 103-189, R173C)
# HESX1 [17] = target: HESX1 (Homo sapiens, UniProt Q9UBX0 95-180, R109Q)
# ALX3 [18] = target: ALX3 (Homo sapiens, UniProt O95076 139-225, L168V)
# HESX1 [19] = target: HESX1 (Homo sapiens, UniProt Q9UBX0 95-180, F115L)
# MSX2 [20] = target: MSX2 (Homo sapiens, UniProt P35548 130-214, R199I)
# MSX2 [21] = target: MSX2 (Homo sapiens, UniProt P35548 130-214)
# VAX1 [22] = target: VAX1 (Homo sapiens, UniProt Q5SQQ9 86-172)
# MSX2 [23] = target: MSX2 (Homo sapiens, UniProt P35548 130-214, F161Y)
# VAX1 [24] = target: VAX1 (Homo sapiens, UniProt Q5SQQ9 86-172, T142I)
# VAX1 [25] = target: VAX1 (Homo sapiens, UniProt Q5SQQ9 86-172, K157R)
# HOXB6 [26] = target: HOXB6 (Homo sapiens, UniProt P17509 132-218)
# Sequence of HOXB6 (Homo sapiens, UniProt P17509 132-218) (P17509 132-218): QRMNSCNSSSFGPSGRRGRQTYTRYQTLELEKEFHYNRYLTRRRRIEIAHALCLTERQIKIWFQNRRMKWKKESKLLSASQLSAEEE
# Sequence of HOXB6 (Homo sapiens, UniProt P17509 132-218, K202E) (P17509 132-218 K202E): as the sequence (P17509 132-218) above, with K71E counted along it
# Sequence of ALX4 (Homo sapiens, UniProt Q9H161 200-286) (Q9H161 200-286): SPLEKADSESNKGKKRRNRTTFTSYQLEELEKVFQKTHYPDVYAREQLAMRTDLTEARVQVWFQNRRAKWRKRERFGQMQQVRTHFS
# Sequence of MSX2 (Homo sapiens, UniProt P35548 130-214) (P35548 130-214): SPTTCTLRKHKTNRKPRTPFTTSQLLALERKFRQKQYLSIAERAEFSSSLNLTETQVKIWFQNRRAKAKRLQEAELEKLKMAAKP
# Sequence of MSX2 (Homo sapiens, UniProt P35548 130-214, R199I) (P35548 130-214 R199I): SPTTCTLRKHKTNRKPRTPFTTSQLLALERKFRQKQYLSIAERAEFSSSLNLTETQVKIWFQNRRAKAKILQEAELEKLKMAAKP
# Sequence of MSX2 (Homo sapiens, UniProt P35548 130-214, F161Y) (P35548 130-214 F161Y): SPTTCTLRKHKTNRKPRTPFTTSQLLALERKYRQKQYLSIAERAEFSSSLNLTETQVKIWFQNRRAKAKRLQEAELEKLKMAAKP
# Sequence of ALX4 (Homo sapiens, UniProt Q9H161 200-286, Q225E) (Q9H161 200-286 Q225E): as the sequence (Q9H161 200-286) above, with Q26E counted along it
# Sequence of PROP1 (Homo sapiens, UniProt O75360 56-141, R99H) (O75360 56-141 R99H): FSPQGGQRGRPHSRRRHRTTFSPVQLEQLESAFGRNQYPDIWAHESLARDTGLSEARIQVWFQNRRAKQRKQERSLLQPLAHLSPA
# Sequence of PROP1 (Homo sapiens, UniProt O75360 56-141) (O75360 56-141): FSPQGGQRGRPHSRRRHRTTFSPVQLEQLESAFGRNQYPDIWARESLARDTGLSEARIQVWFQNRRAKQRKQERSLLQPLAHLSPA
# Sequence of PROP1 (Homo sapiens, UniProt O75360 56-141, F88S) (O75360 56-141 F88S): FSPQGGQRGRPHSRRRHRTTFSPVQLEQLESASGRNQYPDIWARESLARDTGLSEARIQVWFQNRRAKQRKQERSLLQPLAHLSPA
# Sequence of HOXD13 (Homo sapiens, UniProt P35453 263-343, T313A) (P35453 263-343 T313A): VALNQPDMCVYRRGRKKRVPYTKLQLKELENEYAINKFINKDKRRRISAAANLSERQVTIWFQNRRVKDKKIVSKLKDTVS
# Sequence of VAX1 (Homo sapiens, UniProt Q5SQQ9 86-172, K157R) (Q5SQQ9 86-172 K157R): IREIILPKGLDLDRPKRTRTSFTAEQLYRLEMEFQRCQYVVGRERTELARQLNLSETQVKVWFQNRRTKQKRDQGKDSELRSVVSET
# Sequence of HESX1 (Homo sapiens, UniProt Q9UBX0 95-180, R109Q) (Q9UBX0 95-180 R109Q): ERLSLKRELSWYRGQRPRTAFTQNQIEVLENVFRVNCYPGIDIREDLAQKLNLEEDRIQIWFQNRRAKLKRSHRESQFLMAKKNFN
# Sequence of PRRX1 (P54821 80-166 F113S): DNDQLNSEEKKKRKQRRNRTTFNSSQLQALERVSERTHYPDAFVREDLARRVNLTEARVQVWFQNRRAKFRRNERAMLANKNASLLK
# Sequence of VAX1 (Homo sapiens, UniProt Q5SQQ9 86-172, T142I) (Q5SQQ9 86-172 T142I): as the sequence (Q5SQQ9 86-172 K157R) above, with T57I, R72K counted along it
# Sequence of HOXD13 (Homo sapiens, UniProt P35453 263-343) (P35453 263-343): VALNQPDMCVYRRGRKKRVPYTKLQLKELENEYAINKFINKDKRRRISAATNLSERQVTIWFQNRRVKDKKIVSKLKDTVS
# Sequence of SHOX (O15266 103-189 R173C): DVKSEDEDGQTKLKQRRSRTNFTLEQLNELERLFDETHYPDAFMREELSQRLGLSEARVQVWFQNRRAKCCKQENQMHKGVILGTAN
# Sequence of ALX3 (Homo sapiens, UniProt O95076 139-225, N203Q) (O95076 139-225 N203Q): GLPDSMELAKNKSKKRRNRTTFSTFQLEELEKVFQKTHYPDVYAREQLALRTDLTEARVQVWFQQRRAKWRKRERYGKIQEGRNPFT
# Sequence of ALX3 (Homo sapiens, UniProt O95076 139-225, L168V) (O95076 139-225 L168V): as the sequence (O95076 139-225 N203Q) above, with L30V, Q65N counted along it
# Sequence of VAX1 (Homo sapiens, UniProt Q5SQQ9 86-172) (Q5SQQ9 86-172): as the sequence (Q5SQQ9 86-172 K157R) above, with R72K counted along it
# Sequence of ALX3 (Homo sapiens, UniProt O95076 139-225, N203S) (O95076 139-225 N203S): as the sequence (O95076 139-225 N203Q) above, with Q65S counted along it
# Sequence of HESX1 (Homo sapiens, UniProt Q9UBX0 95-180, F115L) (Q9UBX0 95-180 F115L): as the sequence (Q9UBX0 95-180 R109Q) above, with Q15R, F21L counted along it
sequence,measurement,setting,value
CATATTAA,binding signal,PAX4 [1],"11.8 upbm affinity estimate (log intensity, higher = more binding, comparable within an allelic series)"
same,binding signal,PAX4 [2],"12.1 upbm affinity estimate (log intensity, higher = more binding, comparable within an allelic series)"
same,binding signal,HOXB6 [3],"10 upbm affinity estimate (log intensity, higher = more binding, comparable within an allelic series)"
same,binding signal,ALX3 [4],"8.63 upbm affinity estimate (log intensity, higher = more binding, comparable within an allelic series)"
same,binding signal,PAX4 [5],"11.8 upbm affinity estimate (log intensity, higher = more binding, comparable within an allelic series)"
same,binding signal,PAX4 [6],"10.8 upbm affinity estimate (log intensity, higher = more binding, comparable within an allelic series)"
same,binding signal,PAX4 [7],"11 upbm affinity estimate (log intensity, higher = more binding, comparable within an allelic series)"
same,binding signal,PAX4 [8],"11 upbm affinity estimate (log intensity, higher = more binding, comparable within an allelic series)"
same,binding signal,ALX3 [9],"8.71 upbm affinity estimate (log intensity, higher = more binding, comparable within an allelic series)"
AATTTATC,binding signal,ALX4 [10],"12 upbm affinity estimate (log intensity, higher = more binding, comparable within an allelic series)"
same,binding signal,ALX4 [11],"11.1 upbm affinity estimate (log intensity, higher = more binding, comparable within an allelic series)"
same,binding signal,HOXD13 [12],"11 upbm affinity estimate (log intensity, higher = more binding, comparable within an allelic series)"
same,binding signal,PROP1 [13],"9.59 upbm affinity estimate (log intensity, higher = more binding, comparable within an allelic series)"
same,binding signal,PROP1 [14],"9.17 upbm affinity estimate (log intensity, higher = more binding, comparable within an allelic series)"
same,binding signal,HOXD13 [15],"10.9 upbm affinity estimate (log intensity, higher = more binding, comparable within an allelic series)"
same,binding signal,PROP1 [16],"7.6 upbm affinity estimate (log intensity, higher = more binding, comparable within an allelic series)"
AATTAGAA,binding signal,PAX4 [1],"11.6 upbm affinity estimate (log intensity, higher = more binding, comparable within an allelic series)"
same,binding signal,PRRX1,"11.1 upbm affinity estimate (log intensity, higher = more binding, comparable within an allelic series)"
same,binding signal,PAX4 [2],"12.1 upbm affinity estimate (log intensity, higher = more binding, comparable within an allelic series)"
same,binding signal,PAX4 [5],"11.9 upbm affinity estimate (log intensity, higher = more binding, comparable within an allelic series)"
same,binding signal,SHOX,"9.39 upbm affinity estimate (log intensity, higher = more binding, comparable within an allelic series)"
same,binding signal,PAX4 [6],"10.5 upbm affinity estimate (log intensity, higher = more binding, comparable within an allelic series)"
same,binding signal,PAX4 [7],"10.9 upbm affinity estimate (log intensity, higher = more binding, comparable within an allelic series)"
same,binding signal,HESX1 [17],"8.83 upbm affinity estimate (log intensity, higher = more binding, comparable within an allelic series)"
same,binding signal,ALX3 [18],"9.7 upbm affinity estimate (log intensity, higher = more binding, comparable within an allelic series)"
same,binding signal,HESX1 [19],"7.75 upbm affinity estimate (log intensity, higher = more binding, comparable within an allelic series)"
same,binding signal,PAX4 [8],"10.9 upbm affinity estimate (log intensity, higher = more binding, comparable within an allelic series)"
ATAGAGAT,binding signal,PAX4 [1],"10.5 upbm affinity estimate (log intensity, higher = more binding, comparable within an allelic series)"
same,binding signal,PAX4 [2],"10.6 upbm affinity estimate (log intensity, higher = more binding, comparable within an allelic series)"
CCGTCTAG,binding signal,ALX4 [10],"7.85 upbm affinity estimate (log intensity, higher = more binding, comparable within an allelic series)"
same,binding signal,ALX4 [11],"8.02 upbm affinity estimate (log intensity, higher = more binding, comparable within an allelic series)"
same,binding signal,MSX2 [20],"9.52 upbm affinity estimate (log intensity, higher = more binding, comparable within an allelic series)"
same,binding signal,MSX2 [21],"9.39 upbm affinity estimate (log intensity, higher = more binding, comparable within an allelic series)"
same,binding signal,VAX1 [22],"6.91 upbm affinity estimate (log intensity, higher = more binding, comparable within an allelic series)"
same,binding signal,MSX2 [23],"9.55 upbm affinity estimate (log intensity, higher = more binding, comparable within an allelic series)"
same,binding signal,VAX1 [24],"7.09 upbm affinity estimate (log intensity, higher = more binding, comparable within an allelic series)"
same,binding signal,VAX1 [25],"7.03 upbm affinity estimate (log intensity, higher = more binding, comparable within an allelic series)"
CAGCCCGC,binding signal,PAX4 [1],"9.17 upbm affinity estimate (log intensity, higher = more binding, comparable within an allelic series)"
same,binding signal,PAX4 [2],"9.23 upbm affinity estimate (log intensity, higher = more binding, comparable within an allelic series)"
same,binding signal,HOXB6 [3],"9 upbm affinity estimate (log intensity, higher = more binding, comparable within an allelic series)"
same,binding signal,MSX2 [20],"9.36 upbm affinity estimate (log intensity, higher = more binding, comparable within an allelic series)"
same,binding signal,PAX4 [5],"9.12 upbm affinity estimate (log intensity, higher = more binding, comparable within an allelic series)"
same,binding signal,PAX4 [6],"9.04 upbm affinity estimate (log intensity, higher = more binding, comparable within an allelic series)"
same,binding signal,MSX2 [21],"9.33 upbm affinity estimate (log intensity, higher = more binding, comparable within an allelic series)"
same,binding signal,PAX4 [7],"8.99 upbm affinity estimate (log intensity, higher = more binding, comparable within an allelic series)"
same,binding signal,MSX2 [23],"9.37 upbm affinity estimate (log intensity, higher = more binding, comparable within an allelic series)"
same,binding signal,PAX4 [8],"9.09 upbm affinity estimate (log intensity, higher = more binding, comparable within an allelic series)"
same,binding signal,HOXB6 [26],"8.96 upbm affinity estimate (log intensity, higher = more binding, comparable within an allelic series)"
AGGAGGCG,binding signal,ALX4 [10],"8.14 upbm affinity estimate (log intensity, higher = more binding, comparable within an allelic series)"
same,binding signal,ALX4 [11],"8.12 upbm affinity estimate (log intensity, higher = more binding, comparable within an allelic series)"
same,binding signal,MSX2 [20],"9.45 upbm affinity estimate (log intensity, higher = more binding, comparable within an allelic series)"
same,binding signal,MSX2 [21],"9.43 upbm affinity estimate (log intensity, higher = more binding, comparable within an allelic series)"
same,binding signal,MSX2 [23],"9.49 upbm affinity estimate (log intensity, higher = more binding, comparable within an allelic series)"
AAGGGGGA,binding signal,PAX4 [1],"9.21 upbm affinity estimate (log intensity, higher = more binding, comparable within an allelic series)"
same,binding signal,PAX4 [2],"9.23 upbm affinity estimate (log intensity, higher = more binding, comparable within an allelic series)"
same,binding signal,HOXB6 [3],"8.87 upbm affinity estimate (log intensity, higher = more binding, comparable within an allelic series)"
same,binding signal,PAX4 [5],"9.23 upbm affinity estimate (log intensity, higher = more binding, comparable within an allelic series)"
same,binding signal,PAX4 [6],"9.11 upbm affinity estimate (log intensity, higher = more binding, comparable within an allelic series)"
same,binding signal,PAX4 [7],"9.2 upbm affinity estimate (log intensity, higher = more binding, comparable within an allelic series)"
same,binding signal,PAX4 [8],"9.25 upbm affinity estimate (log intensity, higher = more binding, comparable within an allelic series)"
same,binding signal,HOXB6 [26],"8.75 upbm affinity estimate (log intensity, higher = more binding, comparable within an allelic series)"
CCGCGAAG,binding signal,ALX4 [10],"8.14 upbm affinity estimate (log intensity, higher = more binding, comparable within an allelic series)"
same,binding signal,ALX4 [11],"8.32 upbm affinity estimate (log intensity, higher = more binding, comparable within an allelic series)"
TGCCAGCA,binding signal,ALX4 [10],"8.19 upbm affinity estimate (log intensity, higher = more binding, comparable within an allelic series)"
same,binding signal,ALX4 [11],"8.28 upbm affinity estimate (log intensity, higher = more binding, comparable within an allelic series)"
same,binding signal,PROP1 [13],"6.8 upbm affinity estimate (log intensity, higher = more binding, comparable within an allelic series)"
same,binding signal,PROP1 [14],"6.79 upbm affinity estimate (log intensity, higher = more binding, comparable within an allelic series)"
same,binding signal,PROP1 [16],"6.93 upbm affinity estimate (log intensity, higher = more binding, comparable within an allelic series)"
